In PubChem BioAssay AID1159580 (chemical genetic matrix, 2015):
Out of some 5,500 compounds screened, about 2,000 (36%) were called active. Not shown: some 18% with an inconclusive outcome. Cut-off read from the data, not from the text of the source: active = normalized growth mostly below about 0.91 (no sharp cut-off); inconclusive = no clear call, values can overlap the other calls; inactive = mostly above about 0.92. The list shows a part of the results.

Assay: chemical genetic growth profiling, strain panel (AID 1159580);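 note: tested at 20 µM; growth read once vehicle control cultures reached saturation at 30 °C; 1 = growth at the plate median or of vehicle wells; lower values mean less growth of the strain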
Details: growth OD

Measured: normalized growth

C=Cc1c2[nH]c(c1C)C=c1[nH]c(c(C)c1C=C)=CC1N=C(C=c3[nH]c(c(C)c3CCC(=O)O)=C2)C(CCC(=O)O)=C1C (configuration not stated)
active: S. cerevisiae deletion strains, locus YKL009W, strain mrt4, hits give low values 0.791 | S. cerevisiae deletion strains, locus YKL085W, strain MDH1 (second series), hits give low values 1.19 [resistant] | S. cerevisiae deletion strains, locus YKL085W, strain MDH1, hits give low values 1.19 [resistant] | S. cerevisiae deletion strains, locus YNL071W, strain lat1, hits give low values 0.881
inactive: S. cerevisiae deletion strains, locus YJR075W, strain HOC1, hits give low values 0.947 | S. cerevisiae deletion strains, locus YKL068W, hits give low values 1.06 | S. cerevisiae deletion strains, locus YKL160W, strain elf1, hits give low values 0.963 | S. cerevisiae deletion strains, locus YKL190W, strain CNB1, hits give low values 0.99 | S. cerevisiae deletion strains, locus YKR001C, strain vps1, hits give low values 0.953 | S. cerevisiae deletion strains, locus YKR026C, strain gcn3, hits give low values 1.06 | S. cerevisiae deletion strains, locus YKR091W, strain srl3, hits give low values 1 | S. cerevisiae deletion strains, locus YLL001W, strain dnm1, hits give low values 1.02 | S. cerevisiae deletion strains, locus YLL026W, hits give low values 1.02 | S. cerevisiae deletion strains, locus YLL041C, strain sdh2, hits give low values 1.02 | S. cerevisiae deletion strains, locus YLR027C, strain aat2, hits give low values 1 | S. cerevisiae deletion strains, locus YLR039C, strain RIC1, hits give low values 0.996 | S. cerevisiae deletion strains, locus YLR058C, strain SHM2, hits give low values 0.976 | S. cerevisiae deletion strains, locus YLR102C, strain apc9, hits give low values 0.992 | S. cerevisiae deletion strains, locus YLR113W, strain HOG1, hits give low values 1.05 | S. cerevisiae deletion strains, locus YLR221C, strain rsa3, hits give low values 0.975 | S. cerevisiae deletion strains, locus YLR258W, strain gsy2, hits give low values 1.02 | S. cerevisiae deletion strains, locus YLR262C, strain YPT6 (second series), hits give low values 1.07 | S. cerevisiae deletion strains, locus YLR262C, strain YPT6, hits give low values 0.976 | S. cerevisiae deletion strains, locus YLR268W, strain sec22, hits give low values 1.06 | S. cerevisiae deletion strains, locus YLR320W, strain mms22, hits give low values 0.996 | S. cerevisiae deletion strains, locus YLR330W, strain CHS5, hits give low values 0.99 | S. cerevisiae deletion strains, locus YLR342W, strain FKS1 (second series), hits give low values 0.993 | S. cerevisiae deletion strains, locus YLR342W, strain FKS1, hits give low values 1.03 | S. cerevisiae deletion strains, locus YLR357W, strain rsc2, hits give low values 1.05 | S. cerevisiae deletion strains, locus YLR370C, strain arc18, hits give low values 0.999 | S. cerevisiae deletion strains, locus YLR371W, strain rom2, hits give low values 0.949 | S. cerevisiae deletion strains, locus YLR384C, strain iki3, hits give low values 1.04 | S. cerevisiae deletion strains, locus YLR418C, strain cdc73, hits give low values 0.885 | S. cerevisiae deletion strains, locus YML016C, strain PPZ1, hits give low values 0.979 | S. cerevisiae deletion strains, locus YML032C, strain rad52, hits give low values 1.01 | S. cerevisiae deletion strains, locus YML120C, strain ndi1, hits give low values 1.01 | S. cerevisiae deletion strains, locus YML124C, strain tub3, hits give low values 0.987 | S. cerevisiae deletion strains, locus YMR058W, strain fet3, hits give low values 0.912 | S. cerevisiae deletion strains, locus YMR078C, strain ctf18, hits give low values 0.993 | S. cerevisiae deletion strains, locus YMR125W, strain sto1, hits give low values 1.06 | S. cerevisiae deletion strains, locus YMR129W, hits give low values 1.06 | S. cerevisiae deletion strains, locus YMR205C, strain PFK2, hits give low values 1.02 | S. cerevisiae deletion strains, locus YMR223W, strain ubp8, hits give low values 0.972 | S. cerevisiae deletion strains, locus YMR231W, strain pep5, hits give low values 1.02 | S. cerevisiae deletion strains, locus YMR263W, strain SAP30, hits give low values 0.982 | S. cerevisiae deletion strains, locus YMR307W, strain GAS1, hits give low values 0.909 | S. cerevisiae deletion strains, locus YNL067W, strain RPL9B, hits give low values 1 | S. cerevisiae deletion strains, locus YNL128W, strain TEP1, hits give low values 0.975 | S. cerevisiae deletion strains, locus YNL153C, strain GIM3, hits give low values 1 | S. cerevisiae deletion strains, locus YNL183C, strain NPR1, hits give low values 1.01 | S. cerevisiae deletion strains, locus YNL209W, strain ssb2, hits give low values 1.02 | S. cerevisiae deletion strains, locus YNL233W, strain BNI4, hits give low values 1.01 | S. cerevisiae deletion strains, locus YNL248C, strain rpa49, hits give low values 0.987 | S. cerevisiae deletion strains, locus YNL250W, strain rad50, hits give low values 1.02 | S. cerevisiae deletion strains, locus YNL271C, strain bni1, hits give low values 1.02 | S. cerevisiae deletion strains, locus YNL298W, strain CLA4, hits give low values 1 | S. cerevisiae deletion strains, locus YNL307C, strain MCK1, hits give low values 0.966 | S. cerevisiae deletion strains, locus YNL322C, strain KRE1 (second series), hits give low values 1.03 | S. cerevisiae deletion strains, locus YNL322C, strain KRE1, hits give low values 0.989 | S. cerevisiae deletion strains, locus YNR049C, strain mso1, hits give low values 1.01 | S. cerevisiae deletion strains, locus YNR052C, strain pop2, hits give low values 1 | S. cerevisiae deletion strains, locus YOL006C, strain TOP1, hits give low values 0.997 | S. cerevisiae deletion strains, locus YOL012C, strain htz1 0.933 | S. cerevisiae deletion strains, locus YOL147C, strain pex11, hits give low values 0.996 | S. cerevisiae deletion strains, locus YOR001W, strain rrp6, hits give low values 1.03 | S. cerevisiae deletion strains, locus YOR061W, strain CKA2, hits give low values 0.98 | S. cerevisiae deletion strains, locus YOR069W, strain VPS5, hits give low values 0.95 | S. cerevisiae deletion strains, locus YOR070C, strain gyp1, hits give low values 0.98 | S. cerevisiae deletion strains, locus YOR080W, strain dia2, hits give low values 1.01 | S. cerevisiae deletion strains, locus YOR083W, strain WHI5, hits give low values 0.951 | S. cerevisiae deletion strains, locus YOR106W, strain vam3, hits give low values 0.951 | S. cerevisiae deletion strains, locus YOR136W, strain idh2, hits give low values 0.982 | S. cerevisiae deletion strains, locus YOR144C, strain elg1, hits give low values 0.996 | S. cerevisiae deletion strains, locus YOR184W, strain ser1, hits give low values 0.964 | S. cerevisiae deletion strains, locus YOR231W, strain MKK1, hits give low values 1.05 | S. cerevisiae deletion strains, locus YOR265W, strain rbl2, hits give low values 1.01 | S. cerevisiae deletion strains, locus YOR270C, strain vph1, hits give low values 0.874 | S. cerevisiae deletion strains, locus YOR290C, strain snf2, hits give low values 0.997 | S. cerevisiae deletion strains, locus YOR316C, strain cot1, hits give low values 0.99 | S. cerevisiae deletion strains, locus YPL051W, strain arl3, hits give low values 0.949 | S. cerevisiae deletion strains, locus YPL055C, strain LGE1, hits give low values 0.903 | S. cerevisiae deletion strains, locus YPL078C, strain atp4, hits give low values 0.984 | S. cerevisiae deletion strains, locus YPL106C, strain sse1, hits give low values 0.982 | S. cerevisiae deletion strains, locus YPL240C, strain hsp82, hits give low values 0.994 | S. cerevisiae deletion strains, locus YPL241C, strain CIN2, hits give low values 0.994 | S. cerevisiae deletion strains, locus YPL256C, strain CLN2, hits give low values 1.1 | S. cerevisiae deletion strains, locus YPR119W, strain clb2, hits give low values 0.994 | S. cerevisiae deletion strains, locus YPR141C, strain kar3, hits give low values 1.01 | S. cerevisiae deletion strains, locus YPR163C, strain tif3, hits give low values 1 | S. cerevisiae deletion strains, locus YPR167C, strain met16, hits give low values 1 | S. cerevisiae deletion strains, strain wtn01, hits give low values 0.996 | S. cerevisiae strains, strain wild type, hits give low values 0.972
